The text below walks through data of PubChem BioAssay (NCI).

Compounds without any hit were thinned out: in the full panel of roughly 83,000, 20% have a hit.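 Single-concentration screen, 48 h exposure, 96-well plates. Endpoint: percent growth. Below 10 = active.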 Unmarked numbers belong to inactive results. The source made the active and inactive calls.

The experiment deals with SK-OV-3 ovarian. The experiment in a line: NCI-60 one-dose screen, 48 h (100 = growth as untreated, 0 = no growth, -100 = all killed). The settings on record: 10 µM unless noted. The method, then: Growth inhibition of the SK-OV-3 human tumor cell line is measured as a screen for anti-cancer activity. Cells are grown in 96 well plates and exposed to the test compound for 48 hours. Compounds are tested at a single concentration, which is 10^-5 M for most compounds. The reported endpoint is percent growth (GI% or GIPRCNT), where numbers from 0 - 100% represent growth inhibition, and numbers from -100% - 0 represent cell death. For example, a value of 40 represents 60% growth inhibition. A value of 0 means no net growth occurred over the course of the experiment. A value of -40 indicates 40% of cells at the beginning of the experiment died by the end of the experiment. A value of -100 means all cells are dead at the end of the experiment.
NCI-60 Human Tumor Cell Lines Screen was performed using the standard one-dose NCI protocol, which is described in more detail at https://dtp.cancer.gov/discovery_development/nci-60/default.htm.
Compounds with GIPRCNT values below 10 were considered active. Activity score was based on GIPRCNT using the following formula: […]
Score is 0 for GIPRCNT values of 100 or above, 50 for GIPRCNT values of 0, and 100 for GIPRCNT values of -100.
As to `C[C@@H]1CC[C@@H]2[C@@H]1[C@H](OC(=O)/C=C/c1ccccc1)[C@]1(C3CCCCC3)C[C@@H](OC(=O)CO)[C@@]2(C)O1`, the growth is 81.4%.

As for `O=C(O)c1ccc2c(c1Sc1ccccc1)C(=O)c1ccccc1C2=O`, the growth was 101%.

On to `O=[N+]([O-])c1cccc(-c2nc3sccn3c2-c2ccnc(NCCCNS(=O)(=O)c3cccc(F)c3)n2)c1`, for which the growth is 44.6%.

Regarding `COC(=O)C12C3C(=O)N(c4ccc(OC)cc4)C(=O)C3C(c3cn(-c4ccccc4)nc3C)N1[C@H](c1cn(-c3ccccc3)nc1C)[C@@H]1C(=O)N(c3ccc(OC)cc3)C(=O)[C@@H]12` (stereo not given in full), the growth is 101%.

In the case of `c1ccc(CSc2ncnc3nc[nH]c23)nc1`, the growth is 116%.

Take `COc1ccc(C(=O)COc2ccc(/C=C3\Oc4ccc(Cl)cc4C3=O)cc2)cc1`: the growth was 98.7%.

As for `CCN(CC)CC#CCOC(=O)[C@]1(C)CCC[C@@]2(C)[C@H]1CC(C=O)=C1C=C(C(C)C)CC[C@@H]12`, the growth was 73.4%.

As for `C[C@@H]1CC[C@@H]2[C@@H]1[C@H](OC(=O)/C=C/c1ccccc1)[C@]1(c3ccccc3)C[C@@H](OC(=O)CO)[C@@]2(C)O1`, the growth is 96.1%.

As for `COc1cccc(-c2cn3c(ccc4ccccc43)n2)c1`, the growth was 45.7%.

Consider `O=C(CN1CCN(c2cc3c(cc2F)c(=O)c(C(=O)O)cn3C2CC2)CC1)Nc1nc(-c2ccccc2)cs1`, for which the growth was 93.9%.

Turning to `CCN(CC)C12CCCCC1(C)C(C#N)(C#N)C(C#N)=C(N)O2` (stereo not given), the growth was 110%.

For `CN1CCN(Cc2ccc(NC(=O)c3[nH]ncc3Nc3ncnc4c3CCC4)cc2)CC1`, the growth was 24.5%.

Regarding `COc1ccccc1-c1ccc2c(N)c(C(=O)c3ccc4c(c3)OCO4)sc2n1`, the growth was 78.3%.

For the compound `CCOC(=O)c1c2c(n3ccc(NC(=O)CCN(CC)CC)cc13)C(=O)c1ncccc1C2=O`, the growth is 36.2%.

Take `O=C(Nc1ccc(CN2CCOCC2)cc1)c1[nH]ncc1Nc1ncnc2sccc12`: the growth was 33%.

Take `CCCCNc1ccc2c3c1cccc3c(=O)n1c3ccccc3nc21`: the growth was 96.4%.

On to `COc1cnc2c(c1)C(=O)c1c-2n(CCCN2CCCC2)c(=O)c2cc([N+](=O)[O-])ccc12`, for which the growth was -9.51% (active).

In the case of `CC[C@H](Nc1ncnc(N)c1C(N)=O)c1nc2cccc(NCc3ccc(C(=O)NO)cc3)c2c(=O)n1-c1ccccc1`, the growth was 91.9%.

Consider `COc1ccc2nc3cc(Cl)ccc3c(N3CCN(c4ccnc(N5CCOCC5)n4)CC3)c2c1`, for which the growth was 85.5%.

Regarding `CCc1ccc(C(c2ccc(CC)cc2)C(Cl)(Cl)CCl)cc1`, the growth was 105%.

As for `O=C(CCN1CCOCC1)Nc1ccc(Cn2nnc3c2C(=O)c2nnn(Cc4ccc(NC(=O)CCN5CCOCC5)cc4)c2C3=O)cc1`, the growth is 95.4%.

On to `CCN(CC)CC(C)Nc1ccc([N+](=O)[O-])c2sc3ccccc3c(=O)c12` (stereo not given), for which the growth was 33.8%.

For `COc1ccc(-c2cc(-c3cccnc3)nc3sc4c(=O)n(-c5ccc(C)cc5)cnc4c23)cc1OC`, the growth is 99.2%.

Turning to `O=C(Nc1cccc2[nH]c(C(F)(F)F)nc12)c1ccc(Br)cc1F`, the growth is 65.1%.

As for `CCOC(=O)/C=C/C(=O)[C@H](CC(C)C)NC(=O)[C@H](Cc1ccccc1)NC(=O)OCc1ccccc1`, the growth was 102%.

On to `O=c1c2c3c(sc2n2c(CCl)nnc2n1Cc1ccccc1)CCCC3`, for which the growth was 103%.

Turning to `O=C(/C=C/c1cccc(Br)c1)c1ccccc1`, the growth was 82.1%.

For `CN1CCN(Cc2ccc(NC(=O)c3[nH]ncc3Nc3ncnc4[nH]ccc34)cc2)CC1`, the growth is 18.5%.

For `C=C1CCC2C3(C)COC(c4ccccc4Br)OC3CCC2(C)C1C/C=C1/C(=O)OCC1OC(C)=O` (stereo not given), the growth is 52.7%.

Turning to `COc1cc(C2CC(=O)c3c(C)nn(-c4nc5ccccc5[nH]4)c3C2)cc(OC)c1OC` (stereo not given), the growth was 17.9%.

Consider `CCOC(=O)c1cnc2cc(Cl)c(F)cc2c1Nc1cccc(NS(C)(=O)=O)c1`, for which the growth is 111%.

Take `Cc1cc(N/N=C/c2nc(-c3ccc(Cl)cc3)oc2C)c2cc(Br)ccc2n1`: the growth is 104%.

For the compound `Nc1c(C(=O)Nc2ccccc2)sc2nc3c(cc12)CN(CCc1ccccc1)CC3`, the growth is 89.8%.

Turning to `CC(C)[C@@H]1CC[C@]2(C(=O)NCCCCN=C(N)N)CC[C@]3(C)[C@H](CC[C@@H]4[C@@]5(C)CCC(=O)C(C)(C)[C@@H]5CC[C@]43C)[C@@H]12`, the growth is 91.7%.

Regarding `COCCOc1ccc(-c2nc3ccc(-c4nc5ccc(N6CCN(C)CC6)cc5[nH]4)cc3[nH]2)cc1`, the growth was 7.92% (active).

In the case of `COc1ccc(CCN2CCCn3c2nc2ccccc2c3=O)cc1`, the growth was 53.7%.

For the compound `O=c1c2cccc3c(Nc4c(F)cccc4F)ccc(c32)c2nc3ccccc3n12`, the growth was 89.1%.

Turning to `COc1nc2c(cc1S(=O)(=O)c1ccccc1)CCc1c-2cnn1Cc1ccccc1`, the growth is 58%.

With `COc1ccc(C2CC(=O)Nc3c2c(C)nn3-c2nc3ccccc3[nH]2)cc1` (stereo not given), the growth was 122%.

As for `CCCCCCCCCCCCCC(=O)C(C)N` (stereo not given), the growth was 72.5%.
